Results: PubChem BioAssay AID493240 (Broad Institute, 2011)
Among all 1,300 compounds or so, about 270 (21%) were called active. No rule for the calls is given here. The list is a sample of the results. Entries with a potency or affinity are not part of this list.

Test: SK-MEL-5 parental cell viability loss, dose response, orthogonal assay for MITF inhibitor project, CellTiter-Glo, cherry-picked, set 3 (AID 493240)
Conditions: SK-MEL-5 viability, ATP luminescence (CellTiter-Glo), 24 h; series mostly up to 35 µM

SMILES | outcome
COc1ccc(COC(=O)c2cc([N+](=O)[O-])ccc2N2CCOCC2)cc1F | inactive
CN(C)c1ccc(/C=C/c2cccc[n+]2[O-])cc1 | inactive
Cc1ccc(NC(=O)Cc2noc3ccccc23)cc1 | inactive
CC(=NNc1nc2ccccc2o1)c1cc2ccccc2cn1 | inactive
COC(=O)c1ccc(COc2ccc3c(c2)CCC3)o1 | inactive
Fc1ccc(-c2nnc(-c3ccc(F)cc3)o2)cc1 | inactive
COc1cccc(-c2nnc3sc(-c4cccs4)nn23)c1 | inactive
Nc1ncnc(Sc2ncccn2)c1[N+](=O)[O-] | inactive
O=C(CSc1ccccn1)c1ccc2c(c1)OCO2 | inactive
O=C(CCl)N1CCN(S(=O)(=O)c2ccc3c(c2)CCC3)CC1 | inactive
O=C(Nc1nc(-c2ccccn2)cs1)c1ccc([N+](=O)[O-])o1 | inactive
N#C/C(=C(/O)CCl)c1nc2ccccc2[nH]1 | inactive
C/C(=C\c1ccccc1)C(=O)Nc1ccc(Cl)cn1 | inactive
COc1cc(SC)ccc1C(=O)NCCOc1ccccc1Cl | inactive
CCn1c(=O)c(C(=O)NCc2ccccc2Cl)c(O)c2ccccc21 | inactive
COCCNC(=O)c1cc2sc3ccccc3c2s1 | inactive
O=c1nc(N/N=C/c2ccccn2)cn[nH]1 | inactive
O=C(CCl)N(c1ccccc1)c1c[nH]c2ccccc12 | inactive
Cc1ccc(NC(=O)Nc2ccccc2)nc1 | inactive
FC(F)(F)c1cc(CCN2CCNC[C@@H]2Cc2ccccc2)cc(C(F)(F)F)c1 | inactive
CCSc1ccccc1C(=O)n1nnc2ccccc21 | inactive
Cc1cc(C(=O)COc2cccnc2[N+](=O)[O-])c(C)n1-c1ccccc1 | inactive
Cc1cc(C)c2ccc(N)nc2c1O | inactive
Cc1cc(C(F)(F)F)c2c(N)c(C(=O)Nc3cc(C)on3)sc2n1 | inactive
O=C(Cn1cnc2c(oc3ccccc32)c1=O)c1ccccc1 | inactive

SMILES | outcome
Cc1nc(C)c(C(=O)N/N=C/c2cc(Br)ccc2O)s1 | inactive
CCCCNc1nc(=S)n(-c2ccccc2)c(C)c1C(C)=O | inactive
COCCn1c(C)cc(C(=O)COC(=O)c2ccccc2Br)c1C | inactive
CCC(=O)NCCc1nc2cc(NC(=O)c3cccc([N+](=O)[O-])c3)ccc2n1C | inactive
CC(C)(C)c1ccc(/C=N/Nc2ccc(C(=O)O)cc2)cc1 | inactive
Cc1ccc(/C=N/Nc2ccc(C(=O)O)cc2)s1 | inactive
COc1cccc(CNc2nc3ccccc3n2C)c1O | inactive
CC(=O)N(c1nnc(-c2cccc(C)c2)s1)C1CCCC1 | inactive
CCOC(=O)c1ccc2nc(C)c(CCC(C)=O)c(Cl)c2c1 | inactive
O=S(=O)(c1ccc(Cl)cc1)N1CCN(Cc2ccc(O)c3ncccc23)CC1 | inactive
CCCOCc1ccc(O)c2ncccc12 | inactive
O=C(CSC(=S)N1CCCCC1)c1c(F)cccc1F | inactive
c1ccc(Cc2cc(-c3ccccc3)on2)cc1 | inactive
COc1cc2c(c(OC)c1OC)-c1ccc(OC)c(=O)cc1C(NC(C)=O)CC2 (stereo not given) | inactive
CCN1c2ccccc2NC2C1C(C(C)=O)C(=O)N2c1ccc(Cl)cc1 (stereo not given) | inactive
COc1cnc(-c2ccccn2)nc1NC(C)C | inactive
N#CCSc1nc2ccccc2c2nc3ccccc3n12 | inactive
Cc1ccc(SCc2cn3cc(Cl)ccc3n2)cc1 | inactive
CN1CCN(C2=C(NS(=O)(=O)c3cccs3)C(=O)c3ccccc3C2=O)CC1 | inactive
CC(=O)Nc1ccc(S(=O)(=O)N2CCn3cccc3C2C)cc1 (stereo not given) | inactive
Cc1cc(C(=O)Nc2ccc([N+](=O)[O-])cn2)cs1 | inactive
CCOC(=O)c1cc2sccc2n1CC(=O)N1c2ccccc2CC1C (stereo not given) | inactive
O=C(Nc1ccc2c(c1)OCCO2)c1cccc(Cl)c1Cl | inactive
O=C(c1nnsc1S(=O)(=O)c1ccc(Cl)cc1)N1CCOCC1 | inactive
CC(C)(CO)NC(=O)c1ccc2nc(Cc3cccc(Cl)c3)oc2c1 | inactive

SMILES | outcome
COc1ccc2cc3cc(C(=O)NCCc4ccc(OC)c(OC)c4)oc3nc2c1 | inactive
Cc1ccccc1C(=O)O/N=C(\N)c1ccc([N+](=O)[O-])cc1 | inactive
Nc1ccc(-c2ncc(-c3ccccc3)o2)cc1 | inactive
CCOC(=O)CSC1=NC(=O)/C(=C\c2ccc(Cl)cc2)S1 | inactive
CCOC(=O)CSC1=NC(=O)/C(=C\c2ccc(OC(C)=O)cc2)S1 | inactive
CC(Oc1ccccc1)C(=O)Nc1nc(-c2ccccn2)cs1 (stereo not given) | inactive
CC(C)(C)C1CCC(OC(=O)CN2CCCCC2)CC1 (stereo not given) | inactive
CC(O)CNC(=O)C1CCN(Cc2ccc(OCc3ccccc3)cc2)CC1 (stereo not given) | inactive
Cc1cc(C(=O)CN2C(=O)c3ccccc3S2(=O)=O)c(C)n1-c1ccccc1 | inactive
O=C(N/N=C\c1cc(Br)ccc1O)c1ccc(S(=O)(=O)N2CCCCC2)cc1 | inactive
COC(=O)[C@@H](C)NC(=O)c1ccc2oc(CCc3ccccc3)nc2c1 | inactive
O=C(Nc1nc2ccccc2s1)c1ccccc1[N+](=O)[O-] | inactive
Cc1nc2nc(C)c(NS(=O)(=O)c3ccc4c(c3)CCCC4)c(=O)n2[nH]1 | inactive
COc1ccc(/C=C2\SC(=O)N(CCCC(=O)Nc3cc(Cl)ccc3C(=O)O)C2=O)cc1 | inactive
CC(C)c1ccc(CNc2ncccn2)cc1 | inactive
COC(=O)c1ccc(/C=C(\C#N)C(=O)NC(C)c2ccccc2)cc1 (stereo not given) | inactive
Clc1ccc(-c2nc(-c3ccncc3)no2)c(Cl)c1 | inactive
Cc1ccc(C2CC(C(F)(F)F)n3nc(C(=O)NCc4c(C)nn(C)c4C)c(Cl)c3N2)cc1 (stereo not given) | inactive
Cc1nn(-c2ccccc2Cl)c(Cl)c1/C=N/Nc1cccc(C(=O)O)c1 | inactive
O=C(Nc1ccc(OC(F)(F)F)cc1)c1[nH]ncc1[N+](=O)[O-] | inactive
C=CCNC(=O)Cn1nnc(-c2ccc(-c3ccc(OC)cc3)cc2)n1 | inactive
C=CCOc1ccc(/C=C2\SC(=S)N(CCC(=O)O)C2=O)cc1 | inactive
CCc1nc2oc3ccccc3c(=O)c2cc1C(=O)OC | inactive
COc1ccc(S(=O)(=O)N2CCCCC2)cc1NC(=O)c1ccc([N+](=O)[O-])o1 | inactive
CCCCOC(=O)c1[nH]c(C)c(C(=O)OC)c1C | inactive
